# Laboratory results as given in paper PMC4336329 (PLoS ONE, 2015).
# In all, about 310,000 compounds went through this assay and about 14,000 (4.5%) showed an effect of 50% or more. Effects have a minus sign here. The entries come from a sample that favours strong results as a whole.
# Target: human ether-à-go-go-related gene (hERG) potassium channel (human, UniProt Q12809)
# Assay: primary screen, population patch clamp on CHO cells stably expressing hERG; higher = less effect of the substance
# 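Also: peak tail current of the secondary pulse compared with the same well before compound.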
# human ether-à-go-go-related gene (hERG) potassium channel, sequence (Q12809 whole entry, looked up): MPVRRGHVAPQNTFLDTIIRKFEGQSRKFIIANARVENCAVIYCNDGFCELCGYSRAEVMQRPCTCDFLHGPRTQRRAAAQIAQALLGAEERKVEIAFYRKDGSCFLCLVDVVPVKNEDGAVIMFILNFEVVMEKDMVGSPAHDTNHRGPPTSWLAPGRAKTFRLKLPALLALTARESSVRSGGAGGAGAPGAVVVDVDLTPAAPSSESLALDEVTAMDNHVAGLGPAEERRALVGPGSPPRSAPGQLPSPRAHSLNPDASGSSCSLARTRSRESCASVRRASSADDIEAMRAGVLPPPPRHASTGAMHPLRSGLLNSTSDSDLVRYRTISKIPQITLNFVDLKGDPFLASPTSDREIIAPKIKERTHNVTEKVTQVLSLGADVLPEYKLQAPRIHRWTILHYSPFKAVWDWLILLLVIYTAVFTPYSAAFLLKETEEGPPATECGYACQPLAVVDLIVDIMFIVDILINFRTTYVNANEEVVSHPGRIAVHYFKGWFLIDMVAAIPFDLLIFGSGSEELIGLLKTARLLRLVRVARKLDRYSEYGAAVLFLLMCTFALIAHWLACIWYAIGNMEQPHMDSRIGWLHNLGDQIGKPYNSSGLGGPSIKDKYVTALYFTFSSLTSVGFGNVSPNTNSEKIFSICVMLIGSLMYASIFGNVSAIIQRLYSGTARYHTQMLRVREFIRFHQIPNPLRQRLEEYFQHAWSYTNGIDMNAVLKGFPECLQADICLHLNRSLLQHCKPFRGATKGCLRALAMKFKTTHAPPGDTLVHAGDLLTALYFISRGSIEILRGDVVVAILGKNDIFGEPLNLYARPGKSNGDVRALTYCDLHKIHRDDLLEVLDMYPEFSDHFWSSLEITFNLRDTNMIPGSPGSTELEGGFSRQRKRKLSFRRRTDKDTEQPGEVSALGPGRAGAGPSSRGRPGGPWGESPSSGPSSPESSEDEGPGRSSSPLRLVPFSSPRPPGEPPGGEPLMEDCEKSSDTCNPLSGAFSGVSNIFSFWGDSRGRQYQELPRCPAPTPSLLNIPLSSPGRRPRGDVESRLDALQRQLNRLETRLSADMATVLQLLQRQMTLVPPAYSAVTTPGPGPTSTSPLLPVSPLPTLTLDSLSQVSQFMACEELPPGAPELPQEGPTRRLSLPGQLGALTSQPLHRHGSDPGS
row,Structure (SMILES),"hERG current change (%, negative = inhibition) at 10uM [%]"
1,Cc1nc2cc(CO)ccc2s1,9.23
2,CC(=O)N(Cc1ccc(Br)cc1)c1cccc(C)c1C,3.64
3,Cc1ccc(OCCC(=O)OCC(=O)c2c(N)n(CC(C)C)c(=O)n(C)c2=O)cc1,-71.9
4,CC(=O)Nc1ccccc1OCCOc1ccc(Br)cc1,-1.67
5,CCn1cc(C(=O)N2CCN(C(=O)c3ccco3)CC2)c2cc(OC)c(OC)cc2c1=O,7.72
6,CCn1cc(C(=O)NCc2ccco2)c(=O)c2cc(F)c(N3CCN(C(=O)c4ccco4)CC3)cc21,-26.4
7,Br.CC1CCCC(C)N1Cc1cn2ccccc2n1 (stereo not drawn),7.29
8,Cc1ccc(C(C(=O)NC2CCCCC2)N(C(=O)c2csnn2)C2CCCC2)o1 (stereo not drawn),-7.71
9,Cc1cc(NC(=O)C(C)SCC(=O)N(C)CC(=O)Nc2ccc(F)cc2)no1 (stereo not drawn),7.59
10,Cn1c(=NC(=O)C2=NNC(=O)CC2)sc2ccccc21,15.2
11,CC(=O)OCc1nc2ccccc2s1,12
12,Cc1sc2ncnc(N/N=C/c3ccc(O)cc3)c2c1C,2.28
13,O=C1CC2(CCCC2)Oc2ccc(F)cc21,-8.58
14,C=CCNC(=S)NNC(=O)c1ccc(OCCCC)cc1,10.2
15,CCOC(=O)CC(NC(=O)c1cc2cccc(OC)c2oc1=O)c1cccc([N+](=O)[O-])c1 (stereo not drawn),-23
16,CCOc1ccccc1C(=O)NCC(=O)N(C)Cc1cccnc1,-3.07
17,O=C(NCCCCCCCCCNC(=O)C(F)(F)F)C(F)(F)F,-4.99
18,Cc1ccccc1NC(=S)N(CCN(C)C)C(C)c1cccnc1 (stereo not drawn),-50.1
19,COc1ccc(CCNC(=O)Cn2nnc(-c3cccs3)n2)cc1OC,-7.76
20,COc1ccc(CSC2=NCCN2)cc1Br,1.43
21,CNC(=O)CC1C(=O)N(c2ccc(F)cc2)C(=S)N1NC(=O)c1ccc(Br)cc1 (stereo not drawn),2.82
22,COc1ccc(Cc2nnc(N)s2)cc1,15.3

row,Structure (SMILES),"hERG current change (%, negative = inhibition) at 10uM [%]"
1,O=C1CC2OCC=C3CN4CCC56c7cc([N+](=O)[O-])ccc7N1C5C2C3CC46 (stereo not drawn),-22.4
2,Cc1sc2nc(CN3CCOCC3)[nH]c(=O)c2c1-c1ccccc1,2.19
3,COc1ccc(CN2CCC(n3nccc3NC(=O)c3ccc4c(c3)OCO4)CC2)cc1C,-80.6
4,Cc1cccc2sc(N(CCCN(C)C)C(=O)c3nc4ccccc4s3)nc12.Cl,4.2
5,Cc1cccc(COCC(Cc2ccccc2)N2CCN(C(=O)c3cccc(Cl)c3)CCC2=O)c1 (stereo not drawn),-15.1
6,CCOc1ccccc1OCC(=O)OCC(=O)c1c(N)n(CC(C)C)c(=O)n(C)c1=O,-67.5
7,CCOC(=O)N1CCN(Cc2nc(N)nc(Nc3ccc(Oc4ccccc4)cc3)n2)CC1,-70.7
8,Cc1cc(C(=O)NCCCOC(C)C)c2ccccc2n1,-7.22
9,COc1ccc2oc(C(=O)OCC(=O)N3CC(C)CC(C)C3)c(C)c2c1 (stereo not drawn),-56.1
10,COc1ccc(CC(=O)Nc2ccc(-c3ccc4nnc(C)n4n3)cc2)cc1OC,2.72
11,CC(C)(C)C(=O)N1CCN(c2nc3ccc(Br)cc3s2)CC1,-8.45
12,COc1ccc(-c2cc(=O)c3cc(OC)c(OC)cc3[nH]2)cc1,-5.83
13,CNc1ccccc1C(C)(C)c1cc(C)[nH]n1,22.6
14,C[N+]1(CC(O)COCC2COc3ccccc3O2)CCOCC1.[I-] (stereo not drawn),18.3
15,COc1ccc(-n2cnnc2SCC(=O)c2cc(C)n(Cc3cccs3)c2C)cc1,-73.5
16,O=C(CO/N=C/c1c(Cl)cccc1Cl)NNC(=O)c1ccc(Cl)cc1,8.46
17,CN1CCN(c2ccc(Cl)cc2NC(=O)/C=C/c2ccc(F)cc2)CC1,-75.6
18,CCOC(=O)Cn1cnc2sc(C(=O)OC)c(C)c2c1=O,11.1
19,Cn1c(-c2ccc(F)cc2)cnc1NCc1cc2c(cc1[N+](=O)[O-])OCO2.O=C(O)C(=O)O,-57.8
20,Cn1cc(/C=C(\NC(=O)c2ccccc2Cl)C(=O)NCCCn2ccnc2)c2ccccc21,8.3
21,CC(C)CCn1c(SCC(=O)Nc2ccccc2C(F)(F)F)nc2nccnc2c1=O,-21.6
22,CCc1cccc(C)c1N(C(=O)Cn1c(=O)[nH]c2ccccc21)C(C)COC (stereo not drawn),-4.31

row,Structure (SMILES),"hERG current change (%, negative = inhibition) at 10uM [%]"
1,CN1CCN(c2ccc([N+](=O)[O-])c(Sc3nncn3C)c2)CC1,-9.71
2,C=CCN(c1ccccc1C(=O)O)S(=O)(=O)c1ccc(NC(=O)OC)cc1,4.39
3,NC(N)=N/N=C/c1cn(-c2ccccc2)nc1-c1cccs1.O=[N+]([O-])O,-62.1
4,CN(C)CCN(C(=O)c1ccc2c(c1)OCCO2)c1nc2cc3c(cc2s1)OCO3.Cl,-41.9
5,CC(C)(C)NC(=O)COc1ccc(CNc2ccc3[nH]c(=O)[nH]c3c2)cc1,-1.87
6,COc1ccc(/C=N/NC(=O)c2cccnc2)cc1CN1CCN(c2ccc(F)cc2)CC1,-51
7,COC(=O)Nc1sc2c(c1C(N)=O)CCCCCC2,11.9
8,CC1CC(C)CN(S(=O)(=O)c2cccc3nsnc23)C1 (stereo not drawn),4.61
9,O=C(NCCCN1CCCC1)[C@H](CSCc1ccccc1)N1Cc2ccccc2C1=O,-56.8
10,CCCN(C(=O)CSc1nnc(-c2ccoc2C)n1N)C1CCS(=O)(=O)C1 (stereo not drawn),5.3
11,COc1cccc(NC(=O)CN(C)C(=O)c2cc(C3CC3)nn2-c2ccccc2)c1,-23.1
12,CSc1nccc(N/N=C/c2ccccc2)n1,23.9
13,O=C(c1cccnc1)N1c2ccccc2Sc2ccccc21,-18.1
14,COc1ccc(C(=O)Nc2ccnn2C2CCN(Cc3cnn(C)c3)CC2)cc1,6.81
15,CCOC(=O)N1CCN(C(=O)COc2ccc(Br)cc2)CC1,-39.1
16,CC(C)Oc1ccc(S(=O)(=O)N2CCOCC2)cc1NC(=O)CN1C(=O)NC2(CCCC2)C1=O,-17.8
17,CCOC(=O)C1(Cc2ccccc2)CCN(Cc2cnc(N3CCOCC3)s2)CC1,-42.4
18,Cc1cc(C)nc(NC(=O)CSc2nn(C)c(=S)s2)n1,-0.37
19,O=C(Cc1ccc(Cl)cc1Cl)Nc1cccc(S(=O)(=O)Nc2ccccc2F)c1,-1.71
20,CC1(C)NC(C(=O)O)Cc2c1[nH]c1ccccc21 (stereo not drawn),3.65
21,CC(C)c1ccc(OCC(=O)NC2=NCCS2)cc1,1.4
22,COCCCn1c(=N)c(C(N)=S)cc2c(=O)n3cccc(C)c3nc21,-84.3

row,Structure (SMILES),"hERG current change (%, negative = inhibition) at 10uM [%]"
1,O=C(CSCc1ccccc1Br)N/N=C/c1ccc(OCC(=O)N2CCCCC2)cc1,-15.9
2,Cc1ccccc1NC(=O)C(Cc1ccccc1)n1cccc1 (stereo not drawn),-0.159
3,CCOC(=O)NC(Nc1sc2c(c1C(=O)OC)CCN(C)C2)(C(F)(F)F)C(F)(F)F,-13.2
4,COc1cccc(C2c3[nH]c4ccccc4c3CCN2Cc2cnn(C)c2)c1 (stereo not drawn),-69.6
5,CCN(CC)CC#CCC(O)(c1ccccc1)c1ccccc1,-25.1
6,O=C1c2ccccc2C(=O)C1(CO)c1ccccc1,27.7
7,Cc1ccc(S(=O)(=O)NC(=O)Nc2ccc(C)cn2)cc1,14.6
8,CCOC(=O)N1CCN(CC(O)c2ccc3cc[nH]c3c2)CC1 (stereo not drawn),-30.4
9,O=C1[C@@H]2[C@H](C(=O)N1n1cnnc1)[C@H]1C=C[C@@H]2C1,11.5
10,Cc1ccc(C(=O)Nc2ccc(N3CCOCC3)cc2)cc1S(=O)(=O)N1CCCCC1,-10.1
11,COc1ccc(C(CNS(=O)(=O)c2ccc(F)cc2)N2CCN(C)CC2)cc1 (stereo not drawn),-32.5
12,COc1ccc2[nH]c(C)c(CCNCc3cn(C)c4ccccc34)c2c1.O=C(O)C(=O)O,-27.8
13,COc1ccc(CN2CCN(S(=O)(=O)c3ccccc3)CC2)c(OC)c1OC,3.14
14,CC1=CC(C)(C)Nc2ccc(OC(=O)CN3C(=O)c4ccccc4C3=O)cc21,15
15,CCOC(=O)c1cnc(-n2nc(C)cc2C)nc1NCCc1ccccc1,-51.6
16,COc1ccccc1N1CCN(C(=O)CCSCc2ccccc2F)CC1,4.41
17,COc1cc(OC)cc(C(=O)NCC(=O)N2CCCCC2)c1,9.25
18,O=S(=O)(/N=C(/Nc1ccccc1)C(F)(F)F)c1ccccc1,-20.7
19,COc1ccc(N2C(=O)CC(N3CCCCC3)C2=O)cc1 (stereo not drawn),18.6
20,COc1ccc(C2=NOC(Cn3nc(C(=O)NCc4cccs4)cc3-c3ccccc3)C2)cc1 (stereo not drawn),-51.3
21,OCCCNc1nc(-c2ccc(Cl)cc2)nnc1-c1ccc(Br)cc1,-61.5
